The source of these data is the supplement of paper PMC9446081.

± gives the standard deviation of the averaged measurements.

MurC, sequence (C4ZRI6 whole entry, looked up): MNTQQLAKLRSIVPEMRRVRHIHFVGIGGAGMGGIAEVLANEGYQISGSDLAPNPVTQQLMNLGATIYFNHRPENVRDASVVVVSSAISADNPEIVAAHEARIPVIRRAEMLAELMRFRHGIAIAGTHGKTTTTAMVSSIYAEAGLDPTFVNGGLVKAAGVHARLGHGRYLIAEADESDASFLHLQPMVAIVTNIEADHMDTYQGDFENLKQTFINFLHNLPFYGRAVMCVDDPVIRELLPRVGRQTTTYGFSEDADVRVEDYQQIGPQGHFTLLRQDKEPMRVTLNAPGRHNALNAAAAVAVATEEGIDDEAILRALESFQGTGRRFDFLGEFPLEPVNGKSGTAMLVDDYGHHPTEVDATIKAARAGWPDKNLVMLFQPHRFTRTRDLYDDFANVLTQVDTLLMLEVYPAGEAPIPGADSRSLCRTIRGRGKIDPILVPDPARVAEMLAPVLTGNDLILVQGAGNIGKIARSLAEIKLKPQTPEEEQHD

The target of this test is MurC (UniProt C4ZRI6). As to the kind of experiment: relative enzymatic activity vs untreated control (fraction); higher = less inhibition. The note with it: 100 µM; incubation time: 2 h at 37 C. The method, then:
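In vitro enzymatic inhibition assays (ProFoldin kits) for 12 purified essential E. coli enzymes or complexes, each treated with 218 active antibacterial compounds at 100 µM for 2 h at 37°C. Read-outs were fluorescence or absorbance (phosphate detection, dye binding), converted to activity via standard curves and expressed relative to untreated DMSO controls.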
Take `CN(C)[C@@H]1C(=O)[C@H](C(N)=O)C(=O)[C@@]2(O)C(=O)[C@@H]3C(=O)c4c(O)cccc4[C@@](C)(O)[C@H]3C[C@@H]12`: the relative enzymatic activity came to 1 ± 0.031.
`O=[N+]([O-])c1ccc(N(CCO)CCO)c2c1no[n+]2[O-]` yielded a relative enzymatic activity of 0.936 ± 0.055.
`COP(=S)(OC)Oc1cc(Cl)c(Cl)cc1Cl` displayed a relative enzymatic activity of 1.08 ± 0.024.
Turning to `Cc1c(N)nc([C@H](CC(N)=O)NC[C@@H](N)C(N)=O)nc1C(=O)N[C@H](C(=O)N[C@@H](C)[C@H](O)[C@@H](C)C(=O)N[C@@H](C(=O)NCCc1nc(-c2nc(C(=O)NCCC[S+](C)C)cs2)cs1)[C@@H](C)O)[C@@H](O[C@H]1O[C@H](CO)[C@H](O)[C@@H](O)[C@H]1O[C@H]1O[C@H](CO)[C@@H](O)[C@H](OC(N)=O)[C@@H]1O)c1c[nH]cn1`, the relative enzymatic activity is 0.895 ± 0.017.
`[O-][n+]1ccccc1[S][Zn][S]c1cccc[n+]1[O-]` displayed a relative enzymatic activity of 1.21 ± 0.17.
In the case of `C[CH2][Hg][S]c1ccccc1C(=O)[O-].[Na+]`, the relative enzymatic activity stood at 1.17 ± 0.085.
In the case of `Cc1c(N)nc([C@H](CC(N)=O)NC[C@@H](N)C(N)=O)nc1C(=O)N[C@H](C(=O)N[C@@H](C)[C@H](O)[C@@H](C)C(=O)N[C@@H](C(=O)NCCc1nc(-c2nc(C(=O)NCCC[S+](C)C)cs2)cs1)[C@@H](C)O)[C@@H](O[C@H]1O[C@H](CO)[C@H](O)[C@@H](O)[C@H]1O[C@H]1O[C@H](CO)[C@@H](O)[C@H](OC(N)=O)[C@@H]1O)c1cnc[nH]1`, the relative enzymatic activity was 0.849 ± 0.025.
`CCCCCCCCCCCCCCCC[N+](C)(C)C.[Br-]` returned a relative enzymatic activity of 0.492 ± 0.29.
`CNC1C(O)C(OC2C(N)CC(N)C(OC3OC(C(C)O)C(O)C(O)C3N)C2O)OCC1(C)O` (centres undefined): the relative enzymatic activity was found to be 1.03 ± 0.029.
`CN1C(=O)[C@]23CC4=CC=C[C@H](O)[C@H]4N2C(=O)[C@@]1(CO)SS3` yielded a relative enzymatic activity of 0.8476 ± 0.0014.
On to `O=[N+]([O-])C(Br)(CO)CO`, for which the relative enzymatic activity turned out to be 1.11 ± 0.12.
The molecule `Oc1cc(Cl)ccc1Oc1ccc(Cl)cc1Cl` registered a relative enzymatic activity of 1.2 ± 0.16.
Regarding `CC(=O)Oc1ccc(Cl)c2cccnc12`, the relative enzymatic activity was 1.03 ± 0.041.
Take `O=S(=O)(O)O.Oc1cccc2cccnc12`: the relative enzymatic activity was determined as 1.08 ± 0.015.
With `Cc1nc2c(=O)n(C)c(=O)nc-2n(C)n1`, the relative enzymatic activity worked out at 1.06 ± 0.095.
The molecule `CC(=O)[O][Hg][c]1ccccc1` returned a relative enzymatic activity of 1.69 ± 0.032.
In the case of `CN(C)[C@@H]1C(=O)C(C(N)=O)=C(O)[C@@]2(O)C(O)=C3C(=O)c4c(O)cccc4[C@](C)(O)[C@H]3C[C@@H]12`, the relative enzymatic activity came out at 1.017 ± 0.0095.
In the case of `CN[C@H]1C[C@@H](N)[C@H](O)[C@@H](O[C@@H]2O[C@H](CO)[C@H](O)[C@@H]3O[C@@]4(O[C@H]23)O[C@H]([C@@H](N)CO)[C@H](O)[C@H](O)[C@H]4O)[C@@H]1O` it was 1.04 ± 0.017; in that of `O=C1C=C2C(=CCOC2O)O1` (centres undefined), 1.06 ± 0.07.
Molecule `CCCCCCCCCCCCCCCC[n+]1ccccc1` yielded a relative enzymatic activity of 0.754 ± 0.24.
`CN(C)[C@@H]1C(=O)[C@@H](C(N)=O)C(=O)[C@@]2(O)C(=O)[C@H]3C(=O)c4c(O)ccc(Cl)c4[C@@](C)(O)[C@H]3C[C@@H]12`: the relative enzymatic activity was 1.08 ± 0.068.
`CCn1cc(C(=O)[O-])c(=O)c2cc3c(cc21)OCO3.[K+]` showed a relative enzymatic activity of 0.977 ± 0.032.
As for `CCCCCCCCCCCCCCCC[n+]1ccccc1.[Cl-]`, the figure is 0.264 ± 0.051; as for `Cn1ncnc2c(=O)n(C)c(=O)nc1-2`, 0.99 ± 0.11.
